Compound activity as filed in PubChem BioAssay.
This is a sample that favours compounds with a hit; in the whole collection about 10% have one here.
hNpr1 antagonist: human Npr1 receptor antagonism | P16066 | HEK293 hNpr1 GloSensor cGMP, ANP-stimulated luminescence | Potency, µM (top dose mostly 46.3 µM), inactives show at the top dose activity change, negative = inhibition, most hits filed as inhibitors | hit rate 1.6% among 76,000 | AID 1347048; calls by dose curve; also: % is scaled to controls: 0 for no effect and ±100 for the full control effect; nearly all actives have a fitted effect of over 60% in size
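HEK293 cells stably expressing human Npr1 and cGMP GloSensor pGS-40F, loaded 2 h with 2% GloSensor reagent, given compound 30 min at room temperature. Luminescence read before and 20 min after 0.1 nM hNppA.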
NIH3T3 tox: NIH 3T3 cell cytotoxicity; NIH 3T3 viability, CellTiter-Glo ATP luminescence, 48-72 h; Potency, µM (doses to about 96.7 µM), without a hit: at the top dose activity change, negative = cytotoxicity, actives largely listed as inhibitors; hit rate 4.3% among 94,000; AID 1345082; also: % is scaled to controls: 0 for no effect and ±100 for the full control effect; nearly all actives have a fitted effect of over 55% in size
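NIH 3T3 cells at 400 cells/well received 23 nL of compound by pintool and were incubated 48 or 72 h at 37 °C. Viability was read as ATP-coupled CellTiter-Glo luminescence.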
HEK cytotox: kills HEK 293 cells. AID 1345083. hit rate 6.6% among 94,000. Potency, µM (top dose mostly 115 µM), for the others: at the highest dose activity change, negative = cytotoxicity, actives largely listed as inhibitors. HEK 293 viability, ATP luminescence (CellTiter-Glo), 48-72 h; also: % is scaled to controls: 0 for no effect and ±100 for the full control effect; nearly all actives have a fitted effect of over 60% in size
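Cytotoxicity was scored by loss of ATP-coupled luminescence (CellTiter-Glo) in HEK 293 cells. Compound treatment ran 48 or 72 hr at 37 degree Celsius, 5% CO2, 95% humidity.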
GPT2 inhibitor: blocks human glutamate pyruvate transaminase 2; Recombinant GPT2, coupled pyruvate oxidase/HRP Amplex Red fluorescence; Potency, µM (series often up to 57.7 µM), for inactives: top-dose activity change, negative = inhibition, hits mostly inhibitors; hit rate 0.25% among 100,000; Q8TD30; also: % is scaled to controls: 0 for no effect and ±100 for the full control effect; nearly all actives have a fitted effect of over 60% in size
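Fluorescence read-out: pyruvate from GPT2 turnover coupled to pyruvate oxidase, HRP and Amplex Red (0.2mM ThPP, 0.2U/mL PO and HRP, 50uM Amplex final). Substrates 250uM a-KG, 2mM L-alanine; enzyme 10ng/uL; 30 min RT.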
FLuc inh-1: Photinus pyralis luciferase inhibition; purified P. pyralis luciferase, luminescence, biochemical; Potency, µM (doses to about 115 µM), usual class: inhibitors; hit rate 2.5% among 76,000; also: % is scaled to controls: 0 for no effect and ±100 for the full control effect; nearly all actives have a fitted effect of over 65% in size
Target sequence (P08659 whole entry, looked up): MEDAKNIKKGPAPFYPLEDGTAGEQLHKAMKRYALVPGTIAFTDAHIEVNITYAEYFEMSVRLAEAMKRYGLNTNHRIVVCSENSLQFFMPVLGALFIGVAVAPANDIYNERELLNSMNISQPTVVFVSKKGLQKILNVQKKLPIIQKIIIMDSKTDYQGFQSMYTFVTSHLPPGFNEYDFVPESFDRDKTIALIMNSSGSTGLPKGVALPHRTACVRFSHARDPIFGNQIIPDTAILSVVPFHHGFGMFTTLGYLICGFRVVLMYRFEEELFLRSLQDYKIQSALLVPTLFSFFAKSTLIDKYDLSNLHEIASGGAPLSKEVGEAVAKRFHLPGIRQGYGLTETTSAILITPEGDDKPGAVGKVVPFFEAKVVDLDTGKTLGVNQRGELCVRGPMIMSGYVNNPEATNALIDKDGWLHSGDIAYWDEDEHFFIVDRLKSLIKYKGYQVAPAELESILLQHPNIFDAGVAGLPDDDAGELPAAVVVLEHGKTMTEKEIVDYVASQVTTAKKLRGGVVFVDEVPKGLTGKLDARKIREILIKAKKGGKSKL
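FLuc 10nM, D-luciferin 10uM, ATP 10uM, Mg acetate 10mM, Tris acetate pH 7.5, Tween/BSA; cpd qHTS; enzyme added last; CCD luminescence.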
FLuc SDR no ATP: stabilizes firefly luciferase without ATP; shares compounds with FLuc inh-1; Purified FLuc-C-HiBiT, Nano-Glo HiBiT luminescence, no ATP; Potency, µM (titrated, usually from 32.7 µM), inactives show at the highest dose activation (signal gain), most hits filed as activators; hit rate 7.8% among 1,300; AID 1963318; also: nearly all actives have a fitted effect of over 55% in size
FLuc SDR ATP: binders stabilizing firefly luciferase, plus ATP | shares compounds with FLuc inh-1 | hit rate 8.7% among 1,300 | AID 1963319 | purified FLuc-C-HiBiT + ATP, HiBiT complementation luminescence | Potency, µM (series often up to 32.7 µM), for the others: at the top dose activation (gain of signal), most hits filed as activators;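 also: signal reports ligand binding via conformational change of the enzyme rather than luciferase catalysis; % of control where 0% means no effect; nearly all actives have a fitted effect of over 55% in size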
FLuc inh-2: firefly luciferase enzyme inhibition; shares compounds with FLuc inh-1; purified FLuc-C-HiBiT enzyme, luciferin luminescence; Potency, µM (series often up to 32.7 µM), for inactives: at the top dose activity change, negative = inhibition, most hits filed as inhibitors; hit rate 42% among 1,300; also: % is scaled to controls: 0 for no effect and ±100 for the full control effect; nearly all actives have a fitted effect of over 70% in size
* = called active by the depositor; i = inactive; u = inconclusive; x = no result shown; [ ] = dose if it differs, or a comment. Unless noted, calls follow the shape of the dose curve; as a rule, active = well fitted curve in the direction sought with a large enough effect; inconclusive = small, poorly fitted or top-dose-only effect, or another doubt; inactive = no such curve, though single readings can be large; an effect the other way counts as inactive or inconclusive. Potency is read from the fitted curve at half-maximal effect.

SMILES | hNpr1 antagonist | NIH3T3 tox | HEK cytotox | GPT2 inhibitor | FLuc inh-1 | FLuc SDR no ATP | FLuc SDR ATP | FLuc inh-2
Cc1ccc(OCC(=O)Nc2cccc(-c3nc4ccccc4s3)c2)cc1 | x | x | x | x | x | 13.6% | 13.0% | 9.89µM*
O=[S+]([O-])(Nc1nncs1)c1ccc2c(c1)OCCN(Cc1ccncc1)C2 | -3.0%[70.6 µM] | u | 4.5%[172 µM] | -24.3%[88.5 µM] | i | x | x | x
COc1cc(NC(=O)c2ccc(-c3ncn[nH]3)cc2)ccc1NC(=O)C(C)(C)C | -13.6% | u | 25.1µM* | i | 11.2µM* | 18.2% | 11.9% | u
CCCCOC(=O)N1CCC2(CC1)[C@@H](C(=O)OCC)[C@@H](O)C(=O)N2C | x | u | -16.4% | x | x | x | x | x
COC(=O)CNC(=O)N1CCOc2ccc(CN3CCc4ccccc4C3)cc2C1 | -2.2% | -6.7% | i | i | i | x | x | x
CCOc1cc(C(=O)N2CCC(Cc3nc(-c4cnccn4)no3)CC2)cc(OCC)c1OCC | -2.9% | u | -14.7% | u | i | x | x | x
COc1ccc(S(=O)(=O)N2CCc3c(C(=O)N(C)C)cccc32)cc1 | -1.4% | -22.8% | -20.9% | 0.5% | i | x | x | x
O=C(NCc1cccc(Cl)c1)c1nc2sccn2c1-c1cccc(C(F)(F)F)c1 | x | u | u | i | x | x | x | x
C#CCNC(=O)[C@@H]1Cc2cn(CC#CC)c3cccc(c23)[C@H](CC(C)C)N1 | -1.7%[70.6 µM] | u | u | -11.4%[88.5 µM] | i | x | x | x
COc1cccc(-n2cnc3c(N/N=C/c4ccncc4)ncnc32)c1 | x | x | x | x | x | 24.4% | 13.6% | u
Cn1c([C@H]2CCN(C3CCCCC3)C2)nc2ccccc21 | -26.3%[70.6 µM] | u | u | -13.5%[88.5 µM] | 7.08µM* | 17.6%[65.7 µM] | 12.2%[65.7 µM] | u
COCCOC1CN(C2CCN(C(=O)Nc3ccccc3)CC2)C12CCCCC2 (configuration not stated) | x | -14.4% | -7.6% | -5.5% | x | x | x | x
O=C(NC1CCCCC1)C1CCCN1C(=O)c1cccc(-c2cccnc2)c1 (configuration not stated) | x | -22.9% | -15.7% | x | x | x | x | x
Cc1cccc(NC(=O)c2c(N)sc3c2CCC(C)C3)c1 (configuration not stated) | x | x | x | x | x | 7.5% | 7.4% | u
O=C(Nc1ccc2[nH]ccc2c1)C1=NO[C@@H]2CN(c3ccccn3)C[C@H]12 | -15.5%[70.6 µM] | -28.0%[138 µM] | u | -2.5%[88.5 µM] | i | x | x | x
O=C(c1ccc(F)cc1)N1CCCN(c2ccnc3ccnn23)CC1 | x | u | -28.2% | i | x | x | x | x
OCCOc1ccc(CN(CCN2CCCCC2)CC2CCCN(C3CCCC3)C2)cc1 (configuration not stated) | 3.5% | u | u | i | i | x | x | x
CCOc1cccc2cc(-c3nc(-c4ccccc4C)no3)c(=O)oc12 | x | x | x | x | x | u | u | u
O=C(COc1ccccc1[N+](=O)[O-])Nc1cccc(-c2nc3ccccc3s2)c1 | x | x | x | x | x | 12.4% | 10.5% | -14.1%
Cc1cc(C)n(Cc2ccc(C(=O)NCC3Cn4cccc4CN3Cc3ccccc3)o2)n1 (configuration not stated) | -6.4% | u | u | i | i | x | x | x
Cc1ccc(Cn2c(C3CCN(C(=O)c4cccc(C(F)(F)F)c4)CC3)n[nH]c2=O)cc1 | 0.0% | u | u | 0.1% | i | x | x | x
Cc1ccc(C2Cn3nnc(C(=O)N4CCN(C(=O)c5ccc(Cl)cc5)CC4)c3CO2)cc1 (configuration not stated) | -3.5% | -6.8% | -5.9% | 3.3% | i | x | x | x
CCc1n[nH]c(CC2CCN(C(=O)Nc3ccc4c(c3)OCCO4)CC2)n1 | -28.1% | i | 2.6% | i | 7.94µM* | 21.3% | 15.8% | u
Cc1ccc(NC(=O)N2CCC(CCNC(=O)C3CC3)CC2)cc1 | -5.2% | -18.8% | u | i | 10µM* | u | u | u
Cc1ccc(-c2cc3c(=O)n(CCNC(=O)c4cccnc4)ccn3n2)c(C)c1 | 5.0% | u | u | i | 8.91µM* | 30.3% | u | u
SMILES | hNpr1 antagonist | NIH3T3 tox | HEK cytotox | GPT2 inhibitor | FLuc inh-1 | FLuc SDR no ATP | FLuc SDR ATP | FLuc inh-2
CCNC(=O)N1CCCCC1c1nc(CCOCC2CCCC2)no1 (configuration not stated) | x | -8.8% | 0.9% | u | x | x | x | x
COc1ccc2ccc(OCc3nc(C(=O)N4CCC(NC(C)=O)CC4)co3)cc2c1 | -23.3% | u | u | 3.6% | i | x | x | x
COc1ccc(C2(C(=O)NCc3cccnc3N3CCN(C)CC3)CC2)cc1 | -5.4% | 4.7% | 0.4% | 1.2% | i | x | x | x
Cc1ccccc1-c1ccc(COc2ccc3c(cnn3CCC(=O)O)c2)cc1 | -15.8%[70.6 µM] | u | u | 4.7%[88.5 µM] | u | 19.6%[49.3 µM] | 13.3%[49.3 µM] | 16.1µM*
CCN(CC1CCOCC1)C(=O)c1cccnc1SC/C=C/c1ccccc1 | -4.6% | -25.3% | u | i | 11.2µM* | 8.3% | 4.7% | u
N#Cc1ccc(C(=O)N2CCC3(CC2)NC(=O)N(Cc2ccc(F)cc2)C3=O)cc1 | u | u | u | i | i | x | x | x
O=C(Nc1cnc(-c2ccc(Cl)cc2)nc1)C1CCC1 | 5.62µM* | -0.8% | 2.0% | i | 0.282µM* | u | u | 1.24µM*
Oc1cc(-c2nc3ccccc3s2)cc2c1OCCN(Cc1cccn1-c1ncccn1)C2 | x | x | x | x | x | 10.0% | 7.5% | -12.7%
CC(=O)NCC(=O)N1CCC(n2cc(-c3nc(-c4ccccc4)no3)nn2)CC1 | -14.4% | -10.8% | -5.8% | i | u | x | x | x
O=C(c1ccoc1)N1CCC(N2C[C@H](Oc3ccccc3)[C@@H]2c2ccncc2)CC1 | x | -24.4% | -24.2% | -54.7% | x | x | x | x
O=C(NCCc1cccnc1)c1cccc2c1CCN2C(=O)Nc1ccc(F)cc1 | 11.2µM* | -28.4% | 44.7µM* | i | 0.398µM* | 23.0% | 0.351µM* | 0.221µM*
COCCNC(=O)[C@@H](C)C1CC[C@@]2(C)Cc3sc(CSc4ccccc4)nc3[C@@H](C)[C@@H]2[C@H]1O (some centres not stated) | 11.2µM* | u | u | 2.1% | 7.08µM* | 27.8% | u | u
